ATXN2 expr inh – Primary qHTS for Inhibitors of ATXN expression | Potency, µM (titrated, usually from 57 µM), hits mostly inhibitors | HEK-293 ATXN2-luciferase reporter, luminescence, 24 h | 360,000 compounds, 0.72% hits; also: nearly all actives have a fitted effect of over 55% in size
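qHTS (up to 57 uM final) was run with 24 h compound exposure of reporter cells at 37 °C. Each well was multiplexed: SteadyGlo luminescence measured ATXN2-luciferase expression after a fluorogenic Gly-Phe-AFC viability readout (25 uM final).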
VP16 counter – VP16 counterscreen qHTS for inhibitors of ROR gamma transcriptional activity. Drosophila S2 Gal4-VP16 UAS-luciferase, luminescence, 20 h. 310,000 compounds, 3.5% hits. Potency, µM (series often up to 53.6 µM), hits mostly inhibitors;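 also: Gal4-VP16 expression switched on by copper sulfate through the metallothionein promoter; nearly all actives have a fitted effect of over 50% in size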
TGFb inhibitor – qHTS for Inhibitors of TGF-b | HepG2 CAGA-GFP TGF-b/SMAD3 reporter, GFP fluorescence, 18 h; TGF-beta stimulated, 500 pg/mL final | Potency, µM (top dose mostly 46.1 µM), most hits filed as inhibitors | 410,000 compounds, 1.2% hits | AID 588855, 2011; also: nearly all actives have a fitted effect of over 65% in size
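Per well, imaged GFP fluorescence of HEPG2 CAGA-GFP cells gives the signal; cells get compound, then TGF-beta (500 pg/mL final), 18 h at 37 degrees C; %Activity versus -TGF-beta and +DMSO controls.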
HepG2 viability – qHTS for Inhibitors of TGF-b: Cytotox Counterscreen; HepG2 CAGA-GFP viability, ATP luminescence, 18 h; Potency, µM (titrated, usually from 46.1 µM), hits mostly cytotoxic; 410,000 compounds, 0.76% hits; AID 588856, 2011
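CellTiter-Glo luminescence gave cytotoxicity after 18 hours at 37 degrees C. The cells were HepG2 CAGA-GFP in 1% FBS DMEM, stimulated with 500 pg/mL TGF-beta after compound addition. %Activity was normalised to no-cell wells (complete cell-killing) and DMSO (no toxicity), and curves were fitted and classified.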
S2 tox – Viability Counterscreen for Primary qHTS for Inhibitors of ATXN expression; S2 cells (HEK-293 line with an ATXN2-luciferase reporter) viability, CellTiter-Fluor protease fluorescence, 24 h; Potency, µM (highest dose often 56.7 µM), most hits filed as cytotoxic; 400,000 compounds, 0.49% hits; AID 651635, 2014; also: nearly all actives have a fitted effect of over 40% in size
RORg inh – qHTS for inhibitors of ROR gamma transcriptional activity | Nuclear receptor ROR-gamma (Mus musculus), P51450 | Drosophila S2 Gal4-RORgamma UAS-luciferase reporter, 20 h | Potency, µM (highest dose often 53.6 µM), usual class: inhibitors | 310,000 compounds, 5.4% hits; also: nearly all actives have a fitted effect of over 60% in size
Target sequence (P51450 whole entry, looked up, the tested form may be a part): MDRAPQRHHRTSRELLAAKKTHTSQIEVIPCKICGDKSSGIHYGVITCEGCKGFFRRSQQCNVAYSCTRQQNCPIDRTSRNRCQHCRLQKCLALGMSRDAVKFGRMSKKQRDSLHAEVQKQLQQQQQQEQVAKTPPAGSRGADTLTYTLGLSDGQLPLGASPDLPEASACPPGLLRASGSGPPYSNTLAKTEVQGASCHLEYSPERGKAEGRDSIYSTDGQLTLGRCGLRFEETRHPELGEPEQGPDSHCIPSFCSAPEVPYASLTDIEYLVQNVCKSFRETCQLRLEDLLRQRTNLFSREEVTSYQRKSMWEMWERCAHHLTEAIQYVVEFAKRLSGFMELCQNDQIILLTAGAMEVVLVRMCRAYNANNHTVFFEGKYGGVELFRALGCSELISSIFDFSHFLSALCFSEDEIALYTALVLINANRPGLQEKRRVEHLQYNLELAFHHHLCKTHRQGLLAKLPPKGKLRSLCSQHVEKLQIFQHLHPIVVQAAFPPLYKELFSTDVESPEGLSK
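Stable Schneider cell line, Gal4 DNA-binding domain fused to ROR gamma, UAS-luciferase. Cmpd 1 hr RT → CuSO4 700 uM final → 20 hr RT → luciferase reagent 10 min → luminescence.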
Hits are given with their value; 0 = inactive; ? = inconclusive; - = not tested or not shown; ! = a repeat was not active; [ ] = another dose, or the depositor's remark. The list is not random: actives were taken first. Their share in the collection is about 6.1%. Calls follow the shape of the dose curve; as a rule, active = well fitted curve in the direction sought with a large enough effect; inconclusive = small, poorly fitted or top-dose-only effect, or another doubt; inactive = no such curve, though single readings can be large; an effect the other way counts as inactive or inconclusive.

SMILES	ATXN2 expr inh	VP16 counter	TGFb inhibitor	HepG2 viability	S2 tox	RORg inh
CCOC(=O)c1c(N)sc2c(OCC)c(Br)ccc12	0	?	?	0	?	?
COc1ccc(-c2noc(CN(C(=O)Cc3ccc(C)cc3)C(C)C)n2)cc1	0	-	?	0	?	-
COc1cccc(CNC(=O)CCCN2C(=O)CSc3c2c(C)nn3-c2ccccc2)c1	0	-	0	0	0	-
COc1cccc(CNC(=O)c2c(OC)cc(=O)n3c2CCN(C(=O)c2ccc(C)cc2C)CC3)c1	-	-	-	-	0	-
c1ccc2[nH]c(CSc3nnc(-c4ccncc4)o3)nc2c1	0	0	0	0	0	?
O=C(NCc1ccccc1)c1ccc(NC(=O)c2nsc3ccccc23)cc1	0	-	0	0	0	-
Cc1ccc(N=Nc2c(N)[nH]n3c(=O)cc(C)nc23)cc1	0	0	0	0	0	10µM
Cc1ccc(-c2noc(-c3ccc(N4CCN(C)CC4)c([N+](=O)[O-])c3)n2)cc1	0	-	0	0	0	-
CCc1ccc(NC(=O)C2=CC(c3cccs3)=NS(=O)(=O)N2C)cc1	0	0	12.6µM!	0	0	?
CSc1ncccc1C(=O)Nc1ncc(C)s1	0	0	0	0	0	11µM
CCOC(=O)N1CCN(S(=O)(=O)c2ccc(C(=O)N(CCN(C)C)c3nc4c(C)cccc4s3)cc2)CC1	0	0	0	0	0	0
COc1ccc(NC(=S)NC2CCN(Cc3ccccc3)CC2)cc1OC	0	0	0	0	0	0
COc1ccc(S(=O)(=O)NCCc2sc(-c3cccc(F)c3)nc2C)cc1	0	-	?	0	0	-
Cc1n[nH]c(=S)n1-c1cccc(Cl)c1	0	?	0	0	0	11µM
NC(=S)N/N=C1\CC(n2nnnc2-c2ccccc2)C2COC1O2 (centres undefined)	0	?	?	0	0	?
S=C(Nc1ccc(Cl)cc1)c1nc2ccccc2s1	0	1.4µM	0	0	0	0.32µM
O=C(c1cc2ccccc2[nH]1)c1cc2cc(O)ccc2[nH]1	-	-	?	0	-	-
COC(=O)NC(c1ccccc1)c1c[nH]c2ccc(OC)cc12 (centres undefined)	-	0	-	-	-	0
O=C(NNC(=O)c1cc2ccccc2oc1=O)c1ccccc1[N+](=O)[O-]	0	?	0	0	0	0
O=C(Nc1nc2ccccc2s1)c1ccc(N2CCCCC2)c([N+](=O)[O-])c1	0	?	0	0	?	10µM
O=C(O)c1ccc(N/N=C/c2ccc(-c3ccccc3Cl)o2)cc1	0	?	0	0	0	?
Cn1cc(S(=O)(=O)N2CCCCC2)cc1C(=O)Nc1ccc(OC(F)(F)F)cc1	0	-	0	0	0	-
CC(=O)c1ccc(NC(=S)N2CCN(c3ccccn3)CC2)cc1	0	0	0	0	0	0
CCC1CN(Cc2c(C)nc3sccn23)Cc2cc(OC)ccc2O1 (centres undefined)	-	-	-	-	0	-
Cc1ccc(/C=N/NC(=O)c2cccnc2)o1	0	0	0	0	0	0
SMILES	ATXN2 expr inh	VP16 counter	TGFb inhibitor	HepG2 viability	S2 tox	RORg inh
Oc1c(C(Nc2cccc(C(F)(F)F)c2)c2ccncc2)ccc2cccnc12 (centres undefined)	?	5.62µM	0	0	-	3.98µM
CCCN(CCC)CCCNC(=O)CC(C(=O)N1CCc2ccccc21)n1ccnc1 (centres undefined)	0	0	0	0	0	0
O=c1[nH]c(/C=C/c2ccc(Br)cc2)nc2ccccc12	0	0	0	0	0	0
Cc1ccc(-c2cn3ccc(C)cc3n2)cc1	-	-	0	0	-	-
CCn1c(-c2cccc(Br)c2)n[nH]c1=S	0	7.08µM	0	0	0	10µM
CC(NC(=O)Cn1ncc(Cl)c(Cl)c1=O)C12CC3CC(CC(C3)C1)C2 (centres undefined)	?	?	0	0	18µM	13µM
COc1ccc(S(=O)(=O)N(C(=O)c2ccncc2)c2ccc3oc4c(c3c2)CCCC4)cc1	0	0	11.2µM	0	?	0
O=C(NNC1=Nc2ccccc2SC1)c1ccc(F)cc1	0	3.55µM	0	0	0	?
CN(C)c1ncc2nc(-c3ccc(Cl)cc3)c(=O)n(C)c2n1	-	0	-	-	-	0
Cn1cnc2c(F)c(Nc3ccc(Br)cc3F)c(C(=O)NOCCO)cc21	0	-	-	-	-	-
O=C(NNC(=S)Nc1ccc(Br)cc1Cl)c1ccncc1	0	20µM	0	0	0	0
CCc1cccc(NC(=S)N(CCCN2CCOCC2)C(C)c2cc3cccc(OC)c3o2)c1 (centres undefined)	0	?	0	0	0	11µM
COc1ccc2c(c1)O[C@H](c1ccc3c(c1)OCO3)[C@@H](OC(=O)NCCOc1ccccc1)C2=O	-	0	-	-	-	0
CC(C)c1ccc(/C=C2\SC(=O)N(CC(=O)NC3C=CS(=O)(=O)C3)C2=O)cc1 (centres undefined)	-	4.5µM	0	0	?	?
COc1ccc(CN(C(=O)/C=C/C(=O)c2ccc(OC)cc2O)C(C(=O)NC2CCCCC2)c2ccncc2)cc1 (centres undefined)	0	0	?	0	?	0[10 µM]
Cc1ccc(NS(=O)(=O)c2ccc(-c3cc(C)no3)cc2)c(C)c1	-	-	13µM	0	-	-
CCCCC(=O)NC(=S)Nc1c(C)cc(Br)cc1C	-	?	0	0	0	5.6µM
Oc1ccc(C[C@@H](CN2CCCC2CN2C(=S)NC[C@@H]2Cc2ccccc2)N2C[C@H](Cc3ccccc3)N(CC3CCCCC3)C2=S)cc1 (some centres undefined)	0	-	-	-	0	-
CCOC(=O)/C(=N/Nc1ccc(Cl)cc1)Sc1nnnn1-c1ccc(C)cc1	0	?	0	0	0	6.3µM
COc1ccc(S(=O)(=O)N(CC(=O)Nc2cc(Cl)ccc2C)Cc2ccccc2)cc1OC	0	-	?	0	?	-
Cc1cccc(C)c1NC(=S)N1CCC(c2ccccc2)C1 (centres undefined)	0	35µM	0	0	0	16µM
O=C1CCc2cc(S(=O)(=O)NC(Cc3ccccc3)C(=O)NCC3CCCO3)ccc2N1 (centres undefined)	0	0	0	0	0	7.94µM
C#Cc1ccccc1OCCCN1CCC(C(O)(c2ccccc2)c2ccccc2)CC1	31.6µM	-	-	-	39.8µM	-
Cc1ccc(Cn2c(C3CCCN3c3nc(C)cs3)nc3cc(C(F)(F)F)ccc32)cc1 (centres undefined)	?	?	?	0	?	3.5µM
CC(=O)Nc1cccc(-c2cn3ccc(C)cc3n2)c1	0	?	0	0	?	?
Cc1cccc2nc(-c3cccnc3)c(NCCC(C)C)n12	0	?	?	0	0	8.9µM

Bioassay records: PubChem, National Center for Advancing Translational Sciences (NCATS)
